Data as given in paper PMC9838217, “Structure of SALL4 zinc finger domain reveals link between AT-rich DNA binding and Okihiro syndrome”.
Substitutions are numbered along the chain they refer to.

What was measured:
[1] = target: T1, SALL4 ZFC4 R900W (HT-SELEX) (Mus musculus, UniProt Q8BX22 870-940, R900W); experiment: HT-SELEX; high values mean tight binding; details: protein: recombinant; vector His6-GST; dsDNA, one strand shown
T1 sequence: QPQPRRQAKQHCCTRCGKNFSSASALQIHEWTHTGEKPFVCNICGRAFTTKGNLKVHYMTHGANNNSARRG
Procedure, shortened: (§1)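 Purified recombinant mouse SALL4 zinc finger cluster 4 (residues 870–940, 1 µg) and library DNA (1.5 µg first cycle, 200 ng later) were incubated for 10 min at room temperature in 100 µl of 10 mM Tris–HCl pH 7.5, 50 mM NaCl, poly(dI-dC) and DTT. After Ni2+ bead capture and up to 6 triplicate cycles of selection, DNA was MiSeq-sequenced and scanned for 6-mers. Binding signal is the fold change in each canonical k-mer's read fraction relative to the initial random library.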

[2] = target: T2, SALL4 ZFC4 G921D (HT-SELEX) (Mus musculus, UniProt Q8BX22 870-940, G921D); experiment: HT-SELEX; high values mean tight binding; details: protein: recombinant; vector His6-GST; dsDNA, one strand shown
T2 sequence: T1 sequence with W31R, G52D
Procedure, shortened: as §1

| Sequence | binding signal [1] [fold-change vs cycle 0] | binding signal [2] [fold-change vs cycle 0] |
| --- | --- | --- |
| ACCCGG | 0.233 ± 0.025 | 0.341 ± 0.0691 |
| GCCCTA | 0.353 ± 0.0173 | 0.496 ± 0.0842 |
| CAGGCG | 0.129 ± 0.00318 | 0.24 ± 0.0647 |
| ACCGGC | 0.106 ± 0.00697 | 0.227 ± 0.0683 |
| CTCCGC | 0.169 ± 0.0169 | 0.271 ± 0.0458 |
| ACGGCT | 0.272 ± 0.0156 | 0.399 ± 0.0636 |
| ATGGCG | 0.236 ± 0.0151 | 0.371 ± 0.0568 |
| CGTGCA | 0.286 ± 0.00377 | 0.417 ± 0.0517 |
| CCCTGC | 0.219 ± 0.0265 | 0.323 ± 0.0875 |
| CGGCAG | 0.106 ± 0.00823 | 0.214 ± 0.0627 |
| CCGTCG | 0.147 ± 0.00952 | 0.245 ± 0.0616 |
| GCGGAC | 0.125 ± 0.0161 | 0.239 ± 0.0553 |
| GCCCGA | 0.125 ± 0.0121 | 0.243 ± 0.0758 |
| AGGCGC | 0.0722 ± 0.0162 | 0.185 ± 0.0792 |
| ACGGGG | 0.257 ± 0.00971 | 0.37 ± 0.0678 |
| CGGCGC | 0.0207 ± 0.00259 | 0.0907 ± 0.0497 |
| GCGACC | 0.112 ± 0.0125 | 0.237 ± 0.0806 |
| GCGACA | 0.186 ± 0.0276 | 0.338 ± 0.0565 |
| CGCTGA | 0.291 ± 0.0233 | 0.403 ± 0.0818 |

| Sequence | binding signal [1] [fold-change vs cycle 0] | binding signal [2] [fold-change vs cycle 0] |
| --- | --- | --- |
| CCAGCG | 0.131 ± 0.0133 | 0.245 ± 0.0689 |
| AGCCCA | 0.323 ± 0.00919 | 0.465 ± 0.0703 |
| ACGCGC | 0.0585 ± 0.00894 | 0.159 ± 0.07 |
| CGCTAC | 0.3 ± 0.026 | 0.426 ± 0.0556 |
| GGCAAC | 0.322 ± 0.0219 | 0.438 ± 0.0577 |
| GCGCCA | 0.0557 ± 0.0063 | 0.143 ± 0.0639 |
| CGCAGC | 0.0883 ± 0.014 | 0.191 ± 0.0678 |
| CCTGGC | 0.162 ± 0.00687 | 0.281 ± 0.075 |
| CCGGGA | 0.237 ± 0.0178 | 0.341 ± 0.0693 |
| CGAGCA | 0.299 ± 0.00719 | 0.447 ± 0.0658 |
| GCATTA | 1.09 ± 0.0461 | 1.15 ± 0.019 |
| AGCTCG | 0.347 ± 0.0155 | 0.487 ± 0.0527 |
| GCACCC | 0.1961 ± 0.000728 | 0.322 ± 0.0644 |
| GCACCA | 0.324 ± 0.0178 | 0.451 ± 0.0674 |
| CTCGCA | 0.319 ± 0.0197 | 0.471 ± 0.0656 |
| GCTGCA | 0.256 ± 0.0235 | 0.379 ± 0.0774 |
| GCGCGA | 0.0544 ± 0.00435 | 0.152 ± 0.0576 |
| CGCATC | 0.304 ± 0.00796 | 0.441 ± 0.0726 |
| CGTCGC | 0.097 ± 0.00631 | 0.194 ± 0.077 |

| Sequence | binding signal [1] [fold-change vs cycle 0] | binding signal [2] [fold-change vs cycle 0] |
| --- | --- | --- |
| CGGCAC | 0.0866 ± 0.0073 | 0.207 ± 0.0784 |
| ACGGCA | 0.221 ± 0.00749 | 0.353 ± 0.0815 |
| GCCCGC | 0.0368 ± 0.00404 | 0.115 ± 0.0587 |
| ACGCCA | 0.244 ± 0.0178 | 0.368 ± 0.0567 |
| CCGGCA | 0.108 ± 0.00217 | 0.221 ± 0.0662 |
| CCGGCG | 0.0367 ± 0.00313 | 0.128 ± 0.0641 |
| GCCTCC | 0.209 ± 0.0253 | 0.334 ± 0.0802 |
| CGACCA | 0.322 ± 0.0112 | 0.456 ± 0.0665 |
| AGCCGC | 0.0699 ± 0.00939 | 0.174 ± 0.0601 |
| GGTATA | 1.34 ± 0.0665 | 1.3 ± 0.0853 |
| AGAATA | 2.17 ± 0.0929 | 1.84 ± 0.188 |
| CGCTAG | 0.338 ± 0.0234 | 0.465 ± 0.071 |
| CTGGCA | 0.281 ± 0.0156 | 0.413 ± 0.0619 |
| TGGCCA | 0.236 ± 0.00832 | 0.386 ± 0.0718 |
| ACACGC | 0.297 ± 0.0275 | 0.43 ± 0.0602 |
| AGCGGG | 0.168 ± 0.0263 | 0.277 ± 0.0671 |
| GAAGTA | 1.6 ± 0.0945 | 1.43 ± 0.121 |
| CAGCGG | 0.136 ± 0.019 | 0.242 ± 0.0833 |
| ATGATG | 1.51 ± 0.0621 | 1.43 ± 0.0931 |
